According to PubChem BioAssay (NCI):
Compounds without any hit were thinned out: in the full panel of roughly 83,000, 20% have a hit.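 Values shown are percent growth following 48 h exposure of cells in 96-well plates to a single concentration of compound; below 10 was considered active.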 A number with no mark means an inactive call. The source made the active and inactive calls.

Tests used:
Experiment in all cases: NCI-60 one-dose screen, 48 h (100 = growth as untreated, 0 = no growth, -100 = all killed)
Settings in all cases: 10 µM
NCI-H23 lung = test system: NCI-H23 lung
NCI-H226 lung = test system: NCI-H226 lung
NCI-H322M lung = test system: NCI-H322M lung
HOP-62 NSCLC = test system: HOP-62 NSCLC
HOP-92 NSCLC = test system: HOP-92 NSCLC
NCI-H522 lung = test system: NCI-H522 lung
A549/ATCC NSCLC = test system: A549/ATCC NSCLC
786-0 renal = test system: 786-0 renal
COLO 205 colon = test system: COLO 205 colon
DU-145 prostate = test system: DU-145 prostate
K-562 leukemia = test system: K-562 leukemia
MALME-3M melanoma = test system: MALME-3M melanoma
MDA-MB-231 breast = test system: MDA-MB-231 breast
RXF 393 renal = test system: RXF 393 renal
SF-268 CNS = test system: SF-268 CNS
SF-295 CNS = test system: SF-295 CNS
SF-539 CNS = test system: SF-539 CNS
UACC-257 melanoma = test system: UACC-257 melanoma
M14 melanoma = test system: M14 melanoma
NCI-H460 lung = test system: NCI-H460 lung

SMILES | growth (NCI-H23 lung) | growth (NCI-H226 lung) | growth (NCI-H322M lung) | growth (HOP-62 NSCLC) | growth (HOP-92 NSCLC) | growth (NCI-H522 lung) | growth (A549/ATCC NSCLC) | growth (786-0 renal) | growth (COLO 205 colon) | growth (DU-145 prostate) | growth (K-562 leukemia) | growth (MALME-3M melanoma) | growth (MDA-MB-231 breast) | growth (RXF 393 renal) | growth (SF-268 CNS) | growth (SF-295 CNS) | growth (SF-539 CNS) | growth (UACC-257 melanoma) | growth (M14 melanoma) | growth (NCI-H460 lung)
Cc1ccc([N+](=O)[O-])c(C(=O)Nc2ccc(-c3ccc4c(c3)NC(=O)/C4=C\c3ccc[nH]3)cc2)c1 | 21% | 52% | 48.9% | 86% | 109% | 39.5% | 47% | 61.6% | 8.99% (active) | 10.5% | 28% | 55.5% | 55.1% | 87.4% | 14.2% | -65.3% (active) | 73.7% | 81.4% | 34.2% | 
N#Cc1ccc(-c2nn(-c3ccc(C(=O)O)cc3)cc2CNc2cc(Cl)cc(Cl)c2)cc1 | 18.7% | 47.2% | 58% |  | 46.8% | 73.1% | 53.7% | 36% | 109% | 65.4% | 43.7% | 80.1% | 80.2% |  | 53.3% | 38.4% | 30.6% | 60.2% | 34.5% | 32.3%
Cc1cc2nc3c4ccccc4n(CCO)c3nc2cc1C | 60.1% | 69.7% | 92.4% |  | 34.9% | 78.8% | 97.6% | 12.1% | 106% | 58% | 74.4% | 37.8% | 18.5% | 38.6% | 78.1% | 66% | 37.1% | 91.7% | 84.6% | 98.3%
CC[C@]12C=CCN3CC[C@@]4(c5cc(C#CCNc6ccc(C)c(Nc7nccc(-c8cccnc8)n7)c6)c(OC)cc5N(C)[C@H]4[C@@](O)(C(=O)OC)[C@@H]1OC(C)=O)C32 (stereo partly drawn) | 56.3% | 30.6% | 90.8% |  | 42.2% | 58.5% | 36.8% | 46.3% | 31.7% | 59.7% | 35.1% | 61.1% | 39.6% |  | 57.9% | 39.5% | 8.99% (active) | 70.2% | 45.1% | 34.1%
Cc1nn(-c2ccccc2)c2ncn(CC(=O)N/N=C/c3c[nH]c4ccccc34)c(=O)c12 | 95.4% | 93.1% | 93.5% |  | 80.5% | 89% | 85.4% | 88% | 109% | 99.6% | 84.2% | 69% |  | 89.5% | 73.5% | 88.7% | 84.6% | 94.3% | 92.3% | 92.9%
COc1ccc(N2N=C(c3ccc4c(c3)OCCO4)CC2c2cccc(NC(=O)CCCNS(=O)(=O)c3ccc(F)cc3)c2)cc1 (stereo not drawn) | 85.7% | 74.5% |  | 89.6% | 81.6% | 58.9% | 61.8% | 66.6% | 84% | 91.5% | 56% | 79.7% | 69.2% | 68.1% | 56.2% | 65.2% | 77.7% | 88% | 81.9% | 64.8%
O=C(Nc1cccc(-c2cn(-c3ccc4oc(=O)ccc4c3)nn2)c1)Nc1cc(C(F)(F)F)cc(C(F)(F)F)c1 | 4.21% (active) | 33.4% | 34.4% |  | -28.1% (active) | 21.8% | 21.8% | 29.3% | 44.3% | 30.2% | 9.1% (active) | 29.8% | 34.7% | -5.05% (active) | 62.2% | -45.7% (active) | 19.1% | 50.2% | 55.5% | 27.8%
O=c1[nH]n(C(=S)N/N=C/c2ccc(F)cc2)c(=O)c2ccccc12 | 75.3% | 71.9% | 83.9% |  | 77% | 70% | 82.4% | 76.5% | 105% | 68.9% | 11.2% | 80.4% |  | 57.3% | 104% | 74.4% | -50.9% (active) | 95% | 78.1% | 55.9%
Cn1cc(-c2cc(N)n3nc(-c4c[nH]c5ccc(Br)cc45)cc3n2)c2cc(Br)cnc21 | -81.5% (active) | -55.3% (active) |  | -69.2% (active) | -63.2% (active) | -72% (active) | -45.8% (active) | -75% (active) | -90.9% (active) | -75.6% (active) | -27.4% (active) | -92.1% (active) | -82.5% (active) | -71.2% (active) | -22.5% (active) | -86.4% (active) | -97.6% (active) | -65.4% (active) | -90.6% (active) | 2.27% (active)
CC(=O)OC[C@@]1(C)C2CC[C@]3(C)C(CC=C4C5CC(C)(C)CC[C@]5(C(=O)Nc5ccccc5)CC[C@]43C)[C@@]2(C)C[C@@H](OC(C)=O)[C@@H]1OC(C)=O (stereo partly drawn) | 40.2% | 40.6% | 61.1% |  | 40.1% | 42% | 39.6% | 45.7% | 45.5% | 44.9% | 12.7% | 54.3% | 60.6% | 64.2% | 52.5% | 19.9% | 41.6% | 18.5% | 50.9% | 32%
CCCCSc1nc(Nc2ccc(/C(C)=N/NC(N)=S)cc2)c(C#N)c(-c2ccc(F)cc2)n1 | 21% | 20.7% | 53.8% |  | -18.5% (active) | 43.9% | 8.95% (active) | -20.5% (active) | 47.1% | 41.5% | 71.9% | 33.9% | 3.28% (active) |  | 90.1% | 28.5% | -13.5% (active) | 78.6% | 79% | 18.4%
Cc1ccc(-c2ccc(SCC(=O)Nc3ccc(S(N)(=O)=O)cc3Br)nn2)cc1 | 27.3% | 22.6% | 36% |  | -31.6% (active) |  | 15.8% | 16.4% | 33.1% | 21.5% | 72.4% | 29% | 1.3% (active) |  | 45.9% | 21.6% | 13.3% | 77.9% | 69.5% | 8.44% (active)
Cn1cc(/C=N/Nc2ccnc3cc(Cl)ccc23)c2ccccc21 | -84.1% (active) | -67.5% (active) | -99.6% (active) |  | -68% (active) | -68.1% (active) | -39% (active) | -65.2% (active) | -59% (active) | -92.7% (active) | 2.82% (active) | -82.1% (active) | -90.4% (active) |  | -73.9% (active) | -93.9% (active) | -92% (active) | -71% (active) | -66.9% (active) | -67.5% (active)
COc1ccc(-c2nc(S(=O)(=O)c3ccc(C)cc3)c(S(C)(=O)=O)o2)cc1 | -78.1% (active) | 72.1% | 89.6% |  | -75% (active) | -96.6% (active) | 81.2% | -33.4% (active) | -88.7% (active) | -99.1% (active) |  | -95.5% (active) | -92.4% (active) | -95.1% (active) | -37% (active) | 78.4% | -100% (active) | -84.6% (active) | -31.9% (active) | 4.05% (active)
O=C(Nc1nc2ccc([N+](=O)[O-])cc2s1)Nc1cc(Cl)ccc1I | -53.2% (active) | -50.9% (active) | -9.64% (active) |  | -32.5% (active) | -52.8% (active) | -9.31% (active) | -49.4% (active) | -98.1% (active) | 17.3% | -5.74% (active) | -41% (active) | -37% (active) | -44.8% (active) | 1.99% (active) | -71% (active) | -74.3% (active) | -36.5% (active) | -52.7% (active) | -2.31% (active)
COc1ccccc1[C@H]1C(C(=O)c2ccc(Cl)cc2)C2(N[C@@H]1c1ccccc1)C(=O)Nc1ccccc12 (stereo partly drawn) | -55.3% (active) | -53.2% (active) | 10.3% |  | -21.8% (active) | -27.5% (active) | 9.22% (active) | -15% (active) | -88.2% (active) | 3.98% (active) | 0.571% (active) | -37.4% (active) | -71.9% (active) | -73.8% (active) | 10.2% | -63.6% (active) | -60.8% (active) | -2.04% (active) | 5.88% (active) | -27.2% (active)
O=C1Nc2ccc(Cl)cc2/C1=C/c1cccc(OCc2ccccc2)c1 | 31% | 17.2% | 44.6% |  | 16.5% | 35.9% | 43.2% | 40.5% | 45.8% | 45.3% | 10.3% | 45.8% |  | -0.942% (active) | 28.5% | 31.7% | 35.3% | 45.8% | 27% | 13.5%
